Results: PubChem BioAssay AID485297 (National Center for Advancing Translational Sciences (NCATS), 2010)
Hit rate of the full screen: of about 320,000 compounds, about 9,100 (2.8%) were called active. Inconclusive results (about 3%) are left out. This is one part of a sample in which actives are shown more often than they occur. Unmarked numbers belong to inactive results. The call rests on the fitted dose curve; in most records, active means well fitted activation curve with a large enough effect; inconclusive means small, poorly fitted or top-dose-only effect; inactive means no such curve, though single readings can be large or run the other way.

assay: qHTS Assay for Rab9 Promoter Activators; details: Huh7 Rab9 promoter-luciferase reporter, luminescence, 24 h; series mostly up to 9.22 µM; activation, negative = inhibition: at the top concentration; further: nearly all actives have a fitted effect of over 60% in size; on activation, negative = inhibition: % of control where 0% means no effect
From the text: NIH Chemical Genomics Center [NCGC] NIH Molecular Libraries Probe Production centers Network [MLPCN] MLPCN Grant: MH089537-01 Assay Submitter (PI): Yiannis A. Ioannou NCGC Assay Overview: Niemann Pick Type C (NPC) is a rare neurodegenerative lipidosis that is characterized by lipid storage in the endosomal/lysosomal system. Treatment modalities for this devastating disease are currently non-existent due to the severe obstacles associated with accessing the central nervous system with proteins or genes (Ioannou, 2000). We have developed a new paradigm, termed "Orphan Receptor Bypass Therapy" (ORByT), to address these disorders. This paradigm posits the existence of endogenous "suppressor" proteins whose expression can dramatically improve LSD pathogenesis. The goal is the identification/discovery of small chemical compounds that can modulate the expression of these proteins and provide a new treatment modality for these devastating disorders. One such protein whose overexpression reverses aspects of the NPC phenotype is Rab9. We have developed and optimized a cell based luciferase reporter assay in 1536 well format for the identification of up-regulators of the Rab9 promoter.
The Rab9 promoter is cloned in front of the luciferase reporter gene, therefore […] promoter activation results in luciferase expression. Frozen stock of the Rab9 promoter transfected Huh7 cells were obtained from the laboratory of Dr. Yiannis Ioannou (The Mount Sinai School of Medicine, New York, NY). Cells were propagated and maintained at NCGC in medium containing RPMI-1640 supplemented with 10% FBS, 2mM L-glutamine, and 50ug/ml penicillin/streptomycin. Cells were harvested in and plated for assays in OP-MEM I reduced-serum medium supplemented with 10% FBS. The Amplite luciferase reporter gene assay kit was purchased from ABD Bioquest and prepared/stored according to manufacturers recommendations. qHTS Assay Setup: 1.Dispensed 5ul of Huh7 cells stably expressing Rab9-luciferase at a density of 1500 cells per well 1536-well plates. 2.Incubate cells at 37C, 5% CO2, and 95% humidity for 2 hours. 3.Transferred 23nl per well of compound in DMSO solution. 4.Incubated at 37C, 5% CO2, and 95% humidity for 24 hours. 5.Dispensed 3ul per well of Amplite reagent(ABD Bioquest) per well. 6.Incubate at ambient for 10 minutes. 7.Read using the luminescence protocol on the ViewLux plate reader (Perkin Elmer).
Potency means the concentration at half of the fitted maximal effect.

Row | SMILES | activation, negative = inhibition | Potency
1 | CC(C#N)(NC(=O)CN1CCN(S(=O)(=O)c2cc(C(F)(F)F)ccc2Cl)CC1)C1CC1 (centres undefined) | 2.72% | 
2 | COc1ccc(C(=O)NCc2ccc(C)cc2)cc1S(=O)(=O)N1CCCC1 | 13% | 
3 | CCOC(=O)c1sc(=NC(=O)/C=C/c2cccs2)n(C)c1C |  | 2.82 µM (active)
4 | Cc1cc(C(=O)Nc2ccc(C)c(S(=O)(=O)N3CCOCC3)c2)c2ccccc2n1 | -0.945% | 
5 | O=C(CN1C(=O)NC2(CCOc3ccccc32)C1=O)NCc1ccc(F)cc1 (centres undefined) | -0.457% | 
6 | O=C(Cn1ncc(N2CCCC2)c(Br)c1=O)c1ccc(Cl)cc1 |  | 1.41 µM (active)
7 | CCCC(=O)n1nc(-c2ccccc2)nc1N | -0.188% | 
8 | COc1ccc([N+](=O)[O-])cc1-c1nc2ccccc2nc1-c1ccccc1 | 2.73% | 
9 | COc1ccc2sc(-c3ccc(N(C)C)cc3)c(C#CCO)c2c1 | -2.43% | 
10 | COCCn1c(C)cc(C(=O)COC(=O)CNC(=O)c2ccco2)c1C | -4.5% | 
11 | COc1ccccc1-n1ccnc1SCC(=O)NC(C)(C)C | -2.9% | 
12 | C(=N/Nc1cc(N2CCOCC2)nc(N2CCOCC2)n1)/c1ccccc1 | -0.95% | 
13 | COc1cccc(-c2nnc(SCCOc3ccc4c(C)cc(=O)oc4c3)o2)c1 | 0.56% | 
14 | CCN(CC(=O)Nc1c(F)cccc1F)C(=O)c1ccc(-c2ccccc2)cc1 | 6.76% | 
15 | CC(=O)Nc1ccc(NC(=O)CSc2nnnn2C2CCCCC2)cc1 | -1.4% | 
16 | CC(C)c1ccc(NC(=S)NC2CC3C=CC2C3)cc1 (centres undefined) |  | 2.82 µM (active)
17 | O=C(NCCc1cccc(F)c1)C1CCCN(c2nc3ccccc3s2)C1 (centres undefined) | 11.3% | 
18 | O=C(CSc1nnc(N2CCOCC2)n1-c1cccc(F)c1)N1CCN(c2ccccn2)CC1 | -1.86% | 
19 | CCn1nnnc1SCC(=O)c1ccc(C)cc1C |  | 3.55 µM (active)
20 | CCCCOc1ccc(-c2nnc(-c3ccco3)o2)cc1 |  | 1.41 µM (active)
21 | Cn1c(NC(=O)c2ccc3c(c2)OCO3)cc(=O)n(C)c1=O | -1.63% | 
22 | Cc1c(NC(=O)CSc2nnc(-c3cccnc3)n2N)c(=O)n(-c2ccccc2)n1C | 0.783% | 
23 | Cc1cc(C)n2nc(C(=O)Nc3cccc(S(=O)(=O)N4CCOCC4)c3)nc2n1 | -0.106% | 
24 | CN1CCC(N(C)S(=O)(=O)c2ccc(NC(=O)c3cccc(C#N)c3)cc2)CC1 | -3.53% | 
25 | CC1CCc2sc(C(=O)NCC(c3ccco3)N3CCCCC3)cc2C1 (centres undefined) | -7.28% | 
26 | CCn1c(SCC(=O)Nc2nccs2)nnc1-c1ccco1 | -18.2% | 
27 | C/C(=N\Nc1ncc(Cl)cc1Cl)c1cccs1 |  | 1.26 µM (active)

Row | SMILES | activation, negative = inhibition | Potency
28 | O=C(OCC(=O)N1CCc2ccccc21)C1CCCN1S(=O)(=O)c1ccc(Cl)cc1 (centres undefined) | -5.54% | 
29 | COc1ccc(C2Nc3ccccc3C(=O)N2Cc2ccccc2)cc1Cn1nnc2ccccc21 (centres undefined) | 1.82% | 
30 | CC1CC(=O)Nc2ccccc2N1C(=O)COc1ccc2cc(Br)ccc2c1 (centres undefined) | 3.67% | 
31 | CN(CCc1ccccc1)c1ccc([N+](=O)[O-])cn1 | 16.6% | 
32 | CC(C)Nc1ccc(-n2nc3ccccc3[n+]2[O-])cc1 |  | 0.501 µM (active)
33 | Cc1ccc(OCCC(=O)Nc2ccc(S(=O)(=O)Nc3nccs3)cc2)cc1 | -11.6% | 
34 | Cc1cc(C)nc(NC(=O)/C=C/c2ccc(Cl)cc2)n1 | 15.4% | 
35 | CCOc1ccc(Nc2nc(Cl)nc(N3CCN(c4ccc(OC)cc4)CC3)n2)cc1 | -7.09% | 
36 | O=S(=O)(NCc1ccccc1Br)c1ccccc1Br | -5.13% | 
37 | CCOc1ccc(C(C)NC(=O)CN2C(=O)NC3(CCCCC3)C2=O)cc1OCC (centres undefined) | -4.04% | 
38 | CC(c1ccccn1)N(C)C(=O)c1ccc2nc(Cc3cccc(Cl)c3)oc2c1 (centres undefined) |  | 3.98 µM (active)
39 | CNS(=O)(=O)c1cccc(C(=O)OCC(=O)N2c3ccccc3NC(=O)C2(C)C)c1 | -3.9% | 
40 | O=C1CC[C@H](O)CCN1[C@H](CSc1ccc(Br)cc1)Cc1ccccc1 | -7.37% | 
41 | O=C(Nc1cccc([N+](=O)[O-])c1)c1ccc2c(c1)OCO2 | 25.9% | 
42 | CN1CCN(S(=O)(=O)c2ccc(N3CCN(c4ccccc4O)CC3)c([N+](=O)[O-])c2)CC1 | -3.77% | 
43 | Cc1[nH]c2ccccc2c1C(=O)C(C)Sc1nnc(C2CC2)o1 (centres undefined) | -3.47% | 
44 | CCCn1nc(C(=O)OCc2nc(N)nc(Nc3ccccc3C)n2)c2ccccc2c1=O | -5.96% | 
45 | Fc1ccc2nc(N3CCCCC3)sc2c1 |  | 0.891 µM (active)
46 | COC(=O)c1cc(-c2cccs2)nc2ccccc12 | -3.27% [at 1.84 µM] | 
47 | c1ccc(Nc2nc(-c3ccncc3)cs2)nc1 |  | 1.58 µM (active)
48 | CCOc1ccc(C(=O)Nc2ccncc2)cc1 | 24.6% | 
49 | O=[N+]([O-])c1cccc(/C=N/Nc2ncc(Br)cn2)c1 |  | 2.82 µM (active)
50 | CCOC(=O)C(C)N(c1ccccc1Cl)S(C)(=O)=O (centres undefined) | -1.61% | 
51 | NC(=O)c1ccsc1NC(=O)COC(=O)COc1ccc(C=O)cc1 | 2.6% | 
52 | O=C(Nc1cccc(-n2cnnn2)c1)c1cccnc1 | -7.65% | 
53 | CCCCN(C(=O)C1CCC1)c1c(N)n(Cc2ccccc2)c(=O)[nH]c1=O | -2.45% | 
54 | Cc1ccccc1CSCC(=O)NC(=O)NC(C)(C)C | 7.27% | 
